What all share (test): NCI-60 one-dose screen, 48 h (100 = growth as untreated, 0 = no growth, -100 = all killed)
For one assay, the system named is HCT-15 colon. Conditions: 10 µM unless noted.
The test system of a further assay is HT29 colon. Conditions: 10 µM unless noted.
In another assay the test system is SNB-19 CNS. The following applies: 10 µM unless noted.
In the next assay the test system is U251 CNS. The following applies: 10 µM unless noted.
The subject of the next assay is PC-3 prostate. Conditions: 10 µM unless noted.
In another assay the test system is UACC-62 melanoma. The following applies: 10 µM unless noted.
In another assay the test system is LOX IMVI melanoma. The following applies: 10 µM unless noted.
The next assay deals with SK-MEL-28 melanoma. The following applies: 10 µM unless noted.
Another assay deals with EKVX NSCLC. Conditions: 10 µM.
In the next assay the test system is SN12C renal. Conditions: 10 µM unless noted.
A further assay relates to UO-31 renal. The following applies: 10 µM unless noted.
For another assay, the system named is TK-10 renal. Conditions: 10 µM unless noted.
The test system of the next assay is ACHN renal. Conditions: 10 µM unless noted.
A further assay has as its system CAKI-1 renal. The following applies: 10 µM unless noted.
For a further assay, the system named is A498 renal. Conditions: 10 µM unless noted.
For the next assay, the system named is CCRF-CEM leukemia. Conditions: 10 µM.
A further assay deals with MOLT-4 leukemia. The following applies: 10 µM unless noted.
For the next assay, the system named is SK-MEL-5 melanoma. The following applies: 10 µM unless noted.
The next assay relates to SNB-75 CNS. Conditions: 10 µM unless noted.
The next assay has as its system SK-MEL-2 melanoma. The following applies: 10 µM unless noted.

This is part of a sample that, as a whole, favours compounds with a hit. Of some 83,000 tested, about 20% had one in any assay.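 Interpretation: 100, growth as untreated; towards 0, rising growth inhibition; 0, no net growth; 0 to -100, cell death. Compounds scoring below 10 were considered active.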 Values without a mark were called inactive. Calls of active or inactive are those of the source.

Results on 10 compounds are retold here after PubChem BioAssay (NCI).

For the compound `O=c1[nH]c2cc(O)ccc2n2cc3c(F)cccc3c12`, the growth in the assay with HCT-15 colon was 38.7%; with HT29 colon it was 46.2%; in the assay with SNB-19 CNS it was 42.3%; with U251 CNS, 27.6%; in the assay with PC-3 prostate, 46.4%; in the assay with UACC-62 melanoma, 39.8%. Also, the growth in the assay with LOX IMVI melanoma is 36.8%; in the assay on SK-MEL-28 melanoma, 24.7%; with EKVX NSCLC it was 25.2%; in the assay with SN12C renal, 53.6%; in the assay on UO-31 renal, 12%; with TK-10 renal, 6.81% (active). Also, the growth was 24.5% with ACHN renal; -8.76% (active) in the assay with CAKI-1 renal; 39.5% in the assay with A498 renal; 49% in the assay on CCRF-CEM leukemia; 6.71% (active) with MOLT-4 leukemia.
In the case of `Cc1cc2cn3c4ccc(O)cc4[nH]c(=O)c3c2cc1C`, the growth in the assay on HCT-15 colon was 3.8% (active); in the assay on HT29 colon it was -67.6% (active); in the assay on SNB-19 CNS, 40.7%; in the assay on U251 CNS, -44.1% (active); in the assay with PC-3 prostate it was 37.5%; in the assay with SK-MEL-5 melanoma it was -31.5% (active). The growth in the assay with UACC-62 melanoma is 49%; in the assay with LOX IMVI melanoma, 4.61% (active); with EKVX NSCLC it was 41.3%; in the assay with SN12C renal, 38.5%; in the assay on UO-31 renal it was 3.07% (active); in the assay on TK-10 renal it was 0.912% (active). Besides, the growth was 11.8% in the assay on ACHN renal; -5.2% (active) with CAKI-1 renal; 18.6% in the assay with A498 renal; -7.53% (active) in the assay on CCRF-CEM leukemia; -18.2% (active) in the assay on MOLT-4 leukemia.
Take `CCCCCN1CCN(C(CC(=O)c2ccccc2)C(=O)c2ccccc2)CC1` (stereo unspecified): the growth is 94.5% with HCT-15 colon; 96.4% in the assay on HT29 colon; 100% in the assay with SNB-75 CNS; 92.6% in the assay on U251 CNS; 92.6% with PC-3 prostate; 106% in the assay with SK-MEL-5 melanoma. The growth was 82.8% in the assay on LOX IMVI melanoma; 104% in the assay on SK-MEL-2 melanoma; 110% with EKVX NSCLC; 95% in the assay on UO-31 renal; 99.9% with TK-10 renal; 106% in the assay with ACHN renal. Also, the growth with CCRF-CEM leukemia was -14.7% (active); in the assay on MOLT-4 leukemia, 27.9%.
As to `OCCN1CCCN(CCCN2c3ccccc3Sc3ccc(C(F)(F)F)cc32)CC1`, the growth in the assay on HCT-15 colon was 61.6%; with HT29 colon, 8.24% (active); with SNB-75 CNS, 50.4%; in the assay with U251 CNS, 33.6%; in the assay on PC-3 prostate, 57.2%; in the assay with SK-MEL-5 melanoma, 36.3%. Besides, the growth is -46.3% (active) with UACC-62 melanoma; 49% in the assay on LOX IMVI melanoma; 81.5% in the assay with SK-MEL-2 melanoma; 62.9% in the assay on SN12C renal; 41.8% in the assay on UO-31 renal; 68% in the assay with ACHN renal. For the same compound, the values for the growth in the assay with A498 renal and in the assay on MOLT-4 leukemia were 73.7% and 23.4%, respectively.
With `CCCCN(CCC)CCCCCCCCCCN1CCCc2ccccc21`, the growth was 78.8% in the assay on HCT-15 colon; 21.8% in the assay with HT29 colon; 89% in the assay with SNB-75 CNS; 87.7% in the assay on U251 CNS; 45.8% in the assay on PC-3 prostate; 98.8% in the assay on SK-MEL-5 melanoma. The growth in the assay with LOX IMVI melanoma is 67.8%; with SK-MEL-28 melanoma, 118%; with SK-MEL-2 melanoma it was 92.3%; in the assay on EKVX NSCLC, 64.3%; in the assay with UO-31 renal it was 54.3%; with TK-10 renal it was 82.7%. For the same compound, the growth was 82.7% in the assay on ACHN renal, 63.2% in the assay with CAKI-1 renal, 26.8% in the assay on CCRF-CEM leukemia and 50.5% in the assay with MOLT-4 leukemia.
As to `O=c1c2c(c3ccccc3n1-c1ccccc1)NC(=S)NC2c1ccccc1` (stereo unspecified), the growth in the assay on HCT-15 colon is 97.1%; in the assay with HT29 colon, 132%; in the assay with SNB-19 CNS, 99%; in the assay on U251 CNS it was 107%; in the assay with PC-3 prostate, -47.1% (active); in the assay with SK-MEL-5 melanoma it was 97.9%. For the same compound, the growth was 96% with UACC-62 melanoma; 97.9% in the assay on LOX IMVI melanoma; 116% with SK-MEL-28 melanoma; 97.1% with EKVX NSCLC; 90.4% in the assay on SN12C renal; 71.7% with UO-31 renal. In addition, the growth with TK-10 renal is 226%; with ACHN renal, 96.1%; with CAKI-1 renal it was 105%; in the assay on A498 renal it was 102%; in the assay with CCRF-CEM leukemia it was -25% (active); in the assay on MOLT-4 leukemia, 66.2%.
For the compound `Cc1ccc(C(=O)NN)cc1`, the growth was 102% in the assay on HCT-15 colon; 111% with HT29 colon; 94.5% in the assay on SNB-75 CNS; 109% with PC-3 prostate; 108% in the assay on SK-MEL-5 melanoma; 96.5% in the assay with LOX IMVI melanoma. The growth is 109% with SK-MEL-28 melanoma; 119% in the assay on SK-MEL-2 melanoma; 97.1% in the assay on EKVX NSCLC; 104% in the assay with UO-31 renal; 110% in the assay with TK-10 renal; 115% in the assay with ACHN renal. Moreover, the values for the growth with CCRF-CEM leukemia and with MOLT-4 leukemia were 99.5% and 93%, respectively.
As to `CC1(C)NC(=S)NC1=O`, the growth in the assay with HCT-15 colon is 102%; in the assay on HT29 colon, 105%; in the assay with SNB-75 CNS it was 89.9%; in the assay on U251 CNS, 98.4%; with PC-3 prostate it was 95.5%; in the assay on SK-MEL-5 melanoma, 101%. Also, the growth was 108% in the assay on UACC-62 melanoma; 97.5% with LOX IMVI melanoma; 110% with SK-MEL-28 melanoma; 129% with SK-MEL-2 melanoma; 105% in the assay on SN12C renal; 90.6% with UO-31 renal. The growth is 97.8% with CAKI-1 renal, 88.3% with A498 renal, 88.2% with CCRF-CEM leukemia and 90.8% in the assay on MOLT-4 leukemia.
For the compound `O=c1[nH]c(=S)[nH]c(O)c1/C=C1\C=Nc2ccccc21`, the growth in the assay on HCT-15 colon was 56.2%; in the assay with HT29 colon, 58.6%; in the assay on SNB-75 CNS, 71.8%; in the assay with U251 CNS it was 24%; in the assay with PC-3 prostate, 61.7%; with SK-MEL-5 melanoma, 75.8%. The growth in the assay on LOX IMVI melanoma was 67%; in the assay on SK-MEL-28 melanoma, 96.8%; in the assay with SK-MEL-2 melanoma, 128%; in the assay with EKVX NSCLC, 75.1%; in the assay on UO-31 renal, 31.1%; with TK-10 renal, 86.9%. Also, the growth with ACHN renal is 82.5%; in the assay on CAKI-1 renal, 27.3%; in the assay with CCRF-CEM leukemia, 4.02% (active); with MOLT-4 leukemia it was 42.4%.
Consider `CCCCCC(=C/c1ccccc1)/C=N/N=C(N)N`, for which the growth was -37.8% (active) with HCT-15 colon; -66.3% (active) in the assay on HT29 colon; 56.6% in the assay with SNB-75 CNS; 37.8% in the assay on PC-3 prostate; -91.5% (active) with SK-MEL-5 melanoma; -37.6% (active) with LOX IMVI melanoma. The growth in the assay on SK-MEL-28 melanoma was -90.2% (active); with SK-MEL-2 melanoma it was -55.7% (active); in the assay on EKVX NSCLC it was 46.1%; in the assay on UO-31 renal, -53.2% (active); in the assay on TK-10 renal, 72.9%; with ACHN renal, 1.62% (active). In addition, the values for the growth with CCRF-CEM leukemia and in the assay on MOLT-4 leukemia were 15.7% and 8.92% (active), respectively.
